# Laboratory results from ChEMBL document CHEMBL4513216, “Probing the Open Global Health Chemical Diversity Library for Multistage-Active Starting Points for Next-Generation Antimalarials” (ACS Infect Dis, 2020).
# The campaign covered roughly 69,000 compounds. About 8,600 (12%) showed an effect of 50% or more. Only a selection was taken, and strong results are over-represented in it overall.
# System: Plasmodium berghei
# Experiment: Screen against P. berghei liver stage (PbLuc), transformed with Luciferase, at 10uM
# Type: functional, HepG2
# Conditions: tested at 10 uM
row,SMILES,INHIBITION [%]
1,CC1(NC(=O)Cc2cccs2)CCS(=O)(=O)C1 (stereo not drawn),43.1
2,Cc1nc(CN2CCC23CCN(C(=O)c2ccco2)CC3)cs1,60.2
3,CC(C)c1noc(CS(=O)(=O)Cc2nc(C(C)C)no2)n1,34.2
4,Cc1noc(C)c1CN1C(=O)[C@@H]2CC[C@H]1CN(Cc1ccc(Cl)cc1)C2,-48.1
5,Cc1nc(CN2CCN(C(=O)CCc3nc(C(C)(C)C)no3)CC2)cs1,30.8
6,CCN(CC)Cc1ccc(C(=O)NC2CCc3cc(Cl)ccc32)o1 (stereo not drawn),50.5
7,CCc1ocnc1C(=O)N1CCCC1c1noc(C)n1 (stereo not drawn),5.07
8,CCN(CC)c1ncc2c(O)nc(C3CCNCC3)cc2n1,6.26
9,OCC1CCN(Cc2cc3c(cc2Br)OCCO3)CC1,34.5
10,OCc1cc(C2CCCN2c2ncccn2)n[nH]1 (stereo not drawn),12.27
11,CN(C)C[C@@H]1CN(C2CCN(c3ccc(Cl)cc3)CC2)C[C@@H]1CO,-86.5
12,COCC(=O)N1CCCC2(CCN(c3ccsc3)C2=O)C1 (stereo not drawn),37
13,Cc1nnc(N2CCCC3(CN(Cc4ccc(F)cc4)CCO3)C2)o1 (stereo not drawn),57.4
14,O=C1C[C@@H]2CC[C@H](CN1)N2C(=O)CCc1ccc2c(c1)OCO2,17.6
15,Cc1ccc(C(=O)N2CCCN(Cc3cscn3)CC2)o1,7.67
16,CCCc1nc(C)c(C(=O)NCCN2CCCCC2)s1,-21.9
17,CCNC(=O)c1ccoc1CN1c2ccccc2CC1C (stereo not drawn),-3.19
18,O=C1NC2(CCN(C(=O)c3ccnnc3)CC2)CC1c1ccccc1 (stereo not drawn),-16.9
19,Cc1ccc(-c2c[nH]c([C@@H]3COCCN3Cc3ncc[nH]3)n2)cc1,46.6
20,COc1cccc(N2CCN(Cc3cc(C)cc(F)c3)CC2=O)c1,11.3
21,COCC(=O)N1C[C@H]2CN(Cc3cccc(F)c3)C(=O)[C@H]2C1,50.9
22,Cn1nccc1-c1nc2c(cc1C(=O)O)CCN(C(=O)C1CC1)CC2,72.3
23,COc1ccc(CN2CCN(C3CCc4ccccc4C3)CC2)cc1O (stereo not drawn),46.7
24,CNC(=O)CCCNCc1c(C)nn(CC(C)C)c1N(C)C,53.3
25,CNC(=O)C1Cc2ccccc2CN1C(=O)CC(C)C (stereo not drawn),-47
26,CCN1CC2(CC1=O)CN(Cc1cnn(C)c1)CCN(C(=O)C(C)C)C2 (stereo not drawn),9.54
27,CC(C)(C)OC(=O)N1CCN(C(=O)CCn2cccn2)CC1,38.05

row,SMILES,INHIBITION [%]
1,CN1CCOC(c2cncc(CCC(N)=O)n2)C1 (stereo not drawn),-0.232
2,CCc1nnc2n1CCN(CC(=O)N1CCc3ccccc3C1)C2,59.7
3,Cc1nnc(NCc2cccnc2OCC(F)(F)F)c(C#N)c1C,-0.18
4,CC(C)OCc1ncn2c1CN(CCO)CCC2,0.804
5,CCNC(=O)[C@@H]1C[C@H](N)CN1C(=O)CCc1ccc(C)c(C)c1,30.9
6,CC(C)C(O)CNC(=O)CCCc1ccccn1 (stereo not drawn),15.5
7,COCC(=O)N1CCCC1c1cc(N2CCN(C(C)=O)CC2)cc(C)n1 (stereo not drawn),18.9
8,COCc1c(Cl)cccc1NC(=O)CNC(=O)C(C)(C)C,-17.8
9,COCCO[C@H]1CCN(Cc2ccsc2)[C@H]1Cc1cccnc1,-67.6
10,COCc1nc(C(=O)N2CCCC2c2cccc(C)c2)cs1 (stereo not drawn),-23.8
11,CSCCC1c2nc[nH]c2CCN1Cc1cc(Cl)ccc1O (stereo not drawn),70.6
12,Cc1ccc(NC2CCN(C(=O)c3cccc4[nH]ncc34)CC2)nn1,55.4
13,CCCN(CC)c1ccc(C(=O)N2CCCC2c2cnn(C)c2)cn1 (stereo not drawn),22.3
14,CC(C)n1cc(S(=O)(=O)N2CCSCC2)cn1,-28.8
15,Cc1cc(C)n(C2CN(CCC(=O)NCCc3ccccc3)C2)n1,36.3
16,CCCn1cc(NC(=O)c2ccc(N(C)CC)cc2)ccc1=O,46.6
17,CCOCCCC(=O)NCC(c1ccccc1)N1CCc2sccc2C1 (stereo not drawn),27.6
18,Cc1cn2c(n1)C(CNCc1cnn3ccccc13)CCC2 (stereo not drawn),50.1
19,COc1cccc(C2c3c(n[nH]c3C)N=C3COC(=O)C32)c1OC (stereo not drawn),-7.77
20,CCC(CN1CCCC1)n1cncc1-c1cnn(-c2ccccc2)c1 (stereo not drawn),33.95
21,CC(C)(C)CCN1CCC(c2nnc(Cn3cccn3)n2C2CC2)CC1,32.2
22,O=S(=O)(NCC1COc2ccccc2C1)N1CCOCC1 (stereo not drawn),18.6
23,Cc1nc(CN(C)C2CCN(Cc3ccc4ccccc4n3)C2)no1 (stereo not drawn),70.1
24,c1ncn(CC2CN(Cc3nc(-c4ccsc4)no3)CCO2)n1 (stereo not drawn),-3.165
25,NS(=O)(=O)Cc1cccc(C(=O)N2CCCC(n3cccn3)C2)c1 (stereo not drawn),14.815
26,CN(Cc1ccccc1)C(=O)CCNS(=O)(=O)c1cccnc1,-17.6
